Rows were chosen to be rich in hits. Some 4.3% of all compounds tested hit in one or more screens of this group.
NR3A LBD binder: modulates the human NR3A ligand-binding domain. NR3A LBD differential scanning fluorimetry, Tm shift; 0% = protein alone, 100% = glycine-bound protein. Tm shift relative to glycine control, % at 25 µM. actives 2.5% (n = 340,000);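 active = melting temperature shift of at least 10% of the positive control shift, at one fixed dose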
FAS-TE inh: inhibitors of human fatty acid synthase thioesterase domain. inhibition, % at 15 µM. P49327. recombinant FAS-TE, OMFH fluorogenic substrate, fluorescence endpoint. AID 602261. actives 0.67% (n = 360,000);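 active = compounds whose normalised, plate-corrected inhibition of enzyme fluorescence in the single-dose primary screen is 50% or more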;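 also: 0% = DMSO with enzyme and 100% = substrate without enzyme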
sPLA2-III inh: Blocks human group III sPLA2 activity; Q9NZ20; QFRET BODIPY PC-A2 liposome hydrolysis, fluorescence; inhibition, % at 12.2 µM; actives 0.56% (n = 370,000); AID 743126;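 active = inhibition above mean plus 3 SD of compounds lying within the high and low control bounds, cut at about 19% in these data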;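 also: 0% = median of test compound wells and 100% = no enzyme DMSO wells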
ADAM17 inh: inhibitors of human ADAM17; inhibition, % at 6.95 µM; actives 0.83% (n = 370,000); recombinant ADAM17, EDANS/DABCYL FRET peptide cleavage; AID 720648; P78536;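 active = inhibition above the mean of compounds lying between control limits plus 3 SD, set per campaign, cut at about 8.5% in these data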;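 also: 0% = DMSO-only wells as the low control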
Target sequence (P78536 215-824 limits assumed): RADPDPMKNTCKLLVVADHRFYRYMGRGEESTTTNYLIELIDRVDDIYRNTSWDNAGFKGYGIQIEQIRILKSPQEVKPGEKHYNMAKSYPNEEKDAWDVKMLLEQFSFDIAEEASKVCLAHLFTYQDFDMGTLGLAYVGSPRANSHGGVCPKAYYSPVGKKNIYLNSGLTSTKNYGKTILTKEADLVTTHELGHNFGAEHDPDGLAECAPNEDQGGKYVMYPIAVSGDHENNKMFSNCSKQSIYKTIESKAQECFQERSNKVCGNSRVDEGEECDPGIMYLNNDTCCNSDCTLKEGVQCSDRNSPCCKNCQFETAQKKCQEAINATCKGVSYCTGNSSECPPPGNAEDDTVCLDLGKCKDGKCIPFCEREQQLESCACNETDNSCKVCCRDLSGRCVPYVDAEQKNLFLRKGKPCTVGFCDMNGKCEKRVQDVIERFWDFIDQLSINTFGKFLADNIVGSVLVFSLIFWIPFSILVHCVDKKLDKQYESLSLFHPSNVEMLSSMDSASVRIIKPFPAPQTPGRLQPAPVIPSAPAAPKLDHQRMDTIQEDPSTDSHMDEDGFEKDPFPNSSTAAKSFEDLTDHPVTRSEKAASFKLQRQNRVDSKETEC
ADAM10 inh: inhibitors of human ADAM10 | O14672 | recombinant ADAM10, EDANS/DABCYL FRET peptide cleavage, 3 h | inhibition, % at 7 µM | actives 0.62% (n = 370,000) | AID 720582;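 active = inhibition above a per-campaign cutoff equal to the mean of compounds falling between control-based bounds plus 3 SD, cut at about 20% in these data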;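 also: 0% = DMSO wells while the 100% control is not disclosed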
ADAM10 counter: inhibits human ADAM10 in ADAM17 exosite counter-screen. shares compounds with ADAM17 inh. recombinant ADAM10, EDANS/DABCYL FRET peptide cleavage, 3 h. inhibition, % at 6.95 µM. actives 47% (n = 2,900);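 active = mean inhibition over the triplicate runs exceeds the activity threshold set in the earlier primary screen, cut at about 20% in these data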;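 also: 0% = DMSO wells and 100% = marimastat wells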
ADAM17 confirm: confirmation of inhibitors of human ADAM17. shares compounds with ADAM17 inh. recombinant ADAM17, EDANS/DABCYL QFRET peptide cleavage. inhibition, % at 6.95 µM. actives 65% (n = 2,900). AID 743257;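 active = mean inhibition across replicates above the hit cutoff set in the primary screen, cut at about 8.5% in these data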;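 also: 0% = DMSO wells and 100% = marimastat wells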
Starred values were filed as active, the others as inactive; i = inactive; . = not tested or not shown.

SMILES | NR3A LBD binder | FAS-TE inh | sPLA2-III inh | ADAM17 inh | ADAM10 inh | ADAM10 counter | ADAM17 confirm
CCCc1c(C(=O)N/N=C/c2ccc(C)s2)nnn1-c1nonc1N | 6 | -7 | 2 | 1 | -3 | . | .
O=C1CC(N2CCOCC2)=NC(=O)N1c1ccc(Br)cc1 | . | . | 0 | 5 | -10 | . | .
Cc1cc(C(=O)CCC(=O)N(C)CC(=O)Nc2ccccc2Br)c(C)s1 | 1 | -1 | 2 | 11* | 6 | -10 | -1
CC(C)C[C@@H](NC(=O)OC(C)(C)C)C(=O)N1O[C@]23C=C[C@]14C[C@@H](O)CC[C@]4(C)C2CC[C@]1(C)[C@@H]([C@H](C)/C=C/[C@H](C)C(C)C)CC[C@H]13 (some centres not stated) | . | . | 2 | -1 | -128 | . | .
Cc1ccc([C@H]2C[C@@H](O)[C@H](n3cc(-c4ccc(F)cc4)nn3)CN2C(=O)C2CCCCC2)cc1 | . | 19 | -8 | 10* | 12 | 29* | 15*
CCN(C(=O)c1cc2c(=O)n3ccccc3nc2s1)C1CCCCC1 | -1 | 6 | -1 | -399 | i | . | .
Cc1ccc(/C=N/NC(=O)c2cccc(NC(=O)c3ccccc3C)c2)o1 | -3 | -4 | -8 | 0 | 3 | . | .
Nc1nnc(-c2cn(-c3ccccc3)nc2-c2ccccc2)o1 | -28 | -1 | -4 | -3 | -7 | . | .
CCOC(=O)C1=C(C)Nc2ccccc2N/C1=N\S(=O)(=O)c1ccc(Cl)cc1 | -2 | -6 | -21 | 12* | 0 | 4 | 5
O=C(O)CCC(=O)OC1CC2CCC1C2 (configuration not stated) | 0 | -3 | -3 | 3 | 7 | . | .
C=CCn1c(SCC(=O)Nc2ccccc2-c2ccccc2)nnc1-c1ccc(Cl)cc1 | . | . | -11 | 9.3* | 16 | 22* | 15*
CCOC(=O)C1=C[C@@H](C(C)(C)C)N(S(=O)(=O)c2ccc([N+](=O)[O-])cc2)[C@H]1c1ccccc1Cl | . | . | -6 | -3 | -4 | . | .
CCCCCC(=O)N1C[C@@H](n2cc(-c3ccc(F)cc3)nn2)[C@H](O)C[C@@H]1c1ccc(Cl)cc1 | . | 47 | -2 | 11* | 15 | 29* | 17*
CCOC(=O)CN1C(=O)N(c2ccc(OC)cc2)[C@H]2CC3c4ccccc4C[C@]3(C)[C@@H](C(=O)N(C)C3CCCCC3)C[C@H]21 (some centres not stated) | . | . | 1 | 0 | -3 | . | .
CCOc1ccc(NC(=O)CN(C)CC(=O)Nc2cc(Cl)ccc2C#N)cc1OCC | 2 | 0 | -19 | 9.0* | 12 | 1 | 1
Cc1ccc(-c2ccc(/C=N/NC(=S)Nc3ccccc3)o2)cc1[N+](=O)[O-] | 27* | 15 | 8 | 14* | 14 | 24* | 17*
CCOC(=O)CSC1=C(C#N)C(c2ccc(F)cc2)C(C(C)=O)=C(C)N1 (configuration not stated) | -1 | 10 | -1 | 9.9* | 13 | -13 | 0
CN1c2ccc(-c3cccc(F)c3)cc2[C@H]2[C@H](CCN2S(=O)(=O)c2cccc(F)c2)[C@H]1CO | . | . | 2 | -6 | -18 | . | .
CC(C)C[C@H](NC(=O)c1[nH]cnc1C(=O)Nc1ccccc1)C(=O)OC(C)(C)C | -8 | 24 | -26 | 14* | 27* | 40* | 20*
O=C1N[C@@H](Cc2c[nH]c3ccccc23)COC(=O)[C@@H](Cc2ccc(F)cc2)CC/C=C/C[C@@H]1CC(=O)N(CCO)Cc1ccccc1 | 0 | 26 | -75 | 10* | 18 | 59* | 28*
O=C(OC(C(=O)Nc1ccc(Cl)cc1C(F)(F)F)c1ccccc1)C1=COCCO1 (configuration not stated) | -2 | 2 | -18 | 0 | -2 | . | .
O=C(N1CCCC1)C12CC3CC(CC(C3)C1)C2 | -1 | -2 | 2 | 1 | 10 | . | .
c1nc(NCC2CCCC2)c2cc(-c3ccc4c(c3)OCO4)ccc2n1 | . | . | -9 | -77 | -157 | . | .
O=C(CCn1nc(-c2ccccc2)c2ccccc2c1=O)N1CCN(c2ccccc2)CC1 | 0 | 11 | -7 | 10* | 12 | 6 | 8
O=C(Nc1ccc(F)cc1)c1ccccc1F | 1 | -4 | -2 | -1 | -3 | . | .
SMILES | NR3A LBD binder | FAS-TE inh | sPLA2-III inh | ADAM17 inh | ADAM10 inh | ADAM10 counter | ADAM17 confirm
O=C(NC1CC1)c1ccc2c(c1)C1C3CCC(C3)C1C(c1ccccc1)N2 (configuration not stated) | -2 | 9 | 8 | 9.6* | 17 | 11 | 9.4*
O=C1C=C(c2cc(Cl)cc(Cl)c2)C[C@@H](c2ccc(F)cc2)C1 | -3 | 31 | 10 | -4 | 9 | . | .
COCCN=C1S/C(=C\c2cc(C)n(-c3ccc(F)cc3F)c2C)C(=O)N1C | . | . | 19 | -6 | -19 | . | .
COc1cccc(-c2ccc3ncnc(NCc4ccc5c(c4)OCO5)c3c2)c1 | -4 | 14 | 4 | 11* | 16 | -4 | 2
COC(=O)[C@]12C[C@H](CC(=O)NCc3ccccc3)C(=O)N(CCC3=CCCCC3)C1=C[C@H](C1CCCC1)O[C@@H]2C | . | . | -4 | 4 | 9 | . | .
Nc1[nH]c2ccccc2c1C(=O)NC1CC1 | . | . | 6 | -5 | -11 | . | .
COc1ccc(NS(=O)(=O)c2ccc(OC)c(NC(=O)CCC3CCCC3)c2)cc1 | 32* | 36 | -31 | 12* | 18 | 20 | 12*
CC(C)COc1cccc(C(=O)Nc2ccc(S(=O)(=O)N3CCOCC3)cc2)c1 | -1 | 26 | -19 | 9.1* | 14 | 27* | 17*
C[C@@H](NC(=O)c1nc[nH]c1C(=O)N[C@@H](Cc1ccccc1)C(=O)OC(C)(C)C)c1ccccc1 | -9 | 20 | -9 | 10* | 19 | 33* | 14*
COC(=O)[C@]12C[C@H](CC(=O)NCc3ccccc3)C(=O)N(Cc3ccco3)C1=C[C@H](COCc1ccccc1)O[C@@H]2C | . | . | -11 | 10* | 6 | 27* | 12*
O=c1[nH]c(=O)c2cc([N+](=O)[O-])cc([N+](=O)[O-])c2[nH]1 | 1 | 2 | 8 | 4 | 12 | . | .
O=C(CSc1nnc(SCc2cccc3ccccc23)s1)c1ccc(F)cc1 | . | . | -21 | 0 | 4 | . | .
COC(=O)[C@]12C[C@H](CC(=O)NCCC(C)C)C(=O)N(Cc3ccc4c(c3)OCO4)C1=C[C@H](C(C)C)O[C@@H]2C1CC1 | . | . | -8 | 5 | 14 | . | .
O=C(/C=C/c1ccc(S(=O)(=O)NCc2ccco2)cc1)NCc1ccccc1Cl | -3 | 13 | -31 | 9.9* | 17 | 0 | 4
CN(Cc1ccc(F)cc1)C(=O)c1cccc2c1C(=O)N(Cc1cccnc1)C2 | . | . | 5 | -4 | -10 | . | .
CC(C)(C)OC(=O)NCc1ccc(CNC(=O)c2[nH]cnc2C(=O)N[C@@H](Cc2ccccc2)C(=O)OCc2ccccc2)cc1 | -7 | 17 | -10 | 12* | 16 | 34* | 20*
C[C@H]1CCCC(=O)N[C@@H](c2ccccc2)[C@@H](C)CCCC(=O)N[C@H]1c1ccccc1 | . | . | -2 | -4 | -3 | . | .

Bioassay records from PubChem BioAssay.
